# Bioassay records from PubChem.
# A selection: hits, their analogues and other compounds. The true share with any hit is near 2.4%.
# INS promoter inh = inhibitors of insulin promoter-driven GFP, primary screen, imaging, TRM-6 cells (human fetal islet line), eGFP reporter, cell count. 0.9% of 130,000 active. reporter expression induced with tamoxifen. inhibition, % at 2 µM;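 active = inhibition above the mean plus 3 SD, with well images judged a real hit on visual review, cut at about 60% in these data, passing the limit was not always enough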
# EP2 antag = human EP2 receptor antagonists, primary screen, TR-FRET cAMP, C6 glioma cells; Prostaglandin E2 receptor EP2 subtype (Homo sapiens), P43116; C6 glioma cells expressing human EP2; cells stimulated with saturating PGE2; inhibition, % at 25 µM; 0.52% of 260,000 active;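 active = percent inhibition above 40 after rounding to a whole number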;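 also: rat C6 glioma host cells with rolipram phosphodiesterase inhibitor present; the protocol text gives 20 µM as final concentration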
# EP2 mod = EP2 receptor modulators, cAMP readout, primary screen, cell-based, HTRF cAMP, PGE2 stimulation; Prostaglandin E2 receptor EP2 subtype (Homo sapiens), P43116; EP2-expressing cells, cAMP HTRF FRET, PGE2 co-stimulation; induction, % at 25 µM; 0.83% of 260,000 active;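 active = compounds whose cAMP rise, as percent of the full-agonist control response, exceeds 60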;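 also: rat C6 glioma line stably carrying human EP2 under a CMV promoter; the protocol text gives 20 µM as final concentration; 100% = response of wells given 1 µM PGE2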
# S1P3 antag = S1P3 receptor antagonists, primary screen, cell-based; CHO S1P3 NFAT-BLA reporter, FRET fluorescence, antagonist mode; AID 485, 2006; 0.27% of 170,000 active; inhibition, % at 4.98 µM;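 active = inhibition above the plate cutoff, the mean inhibition of test wells on that plate plus 3 SD, cut at about 28% in these data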;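 also: cells challenged with S1P at its EC80 of 0.8 µM; blue over green emission ratio from cleaved BLA substrate after 4 h stimulation; 0% = S1P-stimulated wells and 100% = unstimulated DMSO-only wells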
# Target sequence (Q99500 whole entry, looked up): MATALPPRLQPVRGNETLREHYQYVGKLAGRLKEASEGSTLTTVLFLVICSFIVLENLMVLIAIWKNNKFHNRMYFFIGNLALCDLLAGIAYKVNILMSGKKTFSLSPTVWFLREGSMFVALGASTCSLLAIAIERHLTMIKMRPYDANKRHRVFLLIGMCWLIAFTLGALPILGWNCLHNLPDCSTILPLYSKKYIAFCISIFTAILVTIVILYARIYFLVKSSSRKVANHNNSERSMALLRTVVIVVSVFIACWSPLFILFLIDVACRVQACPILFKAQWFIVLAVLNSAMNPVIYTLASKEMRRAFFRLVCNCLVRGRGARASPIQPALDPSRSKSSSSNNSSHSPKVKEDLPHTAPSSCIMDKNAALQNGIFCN
# S1P4 antag = S1P4 receptor antagonists, primary screen, cell-based; Sphingosine 1-phosphate receptor 4 (Homo sapiens), O95977; S1P4-expressing cells, antagonist mode, reporter read-out; inhibition, % at 4.98 µM; 0.26% of 220,000 active; in the data active = inhibition above about 29%;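 also: 0% = wells stimulated with agonist and 100% = vehicle wells without agonist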
# S1P4 ag = S1P4 receptor agonists, primary screen, cell-based; Sphingosine 1-phosphate receptor 4 (Homo sapiens), O95977; S1P4-expressing cell line, agonist reporter assay; activation, % at 4.98 µM; 0.35% of 220,000 active; AID 1509, 2009; in the data active = activation above about 11%;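 also: 0% = DMSO vehicle and 100% = reference agonist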
# * marks the source's active call; other numbers are inactive results; . = not tested or not shown; ! = not confirmed by another sample.
SMILES,INS promoter inh,EP2 antag,EP2 mod,S1P3 antag,S1P4 antag,S1P4 ag
O=C(N/N=C/c1ccc(F)cc1)c1ccc(Br)cc1,.,10.7,-13.1,.,-4.8,0.1
Cc1sc2nc(SCC(=O)NCc3cccs3)[nH]c(=O)c2c1C,90.9*,6.4,20.5,-20.2,-9.1,-0.8
CN(C)C(CNC(=O)C1(c2ccccc2F)CC1)c1ccc2c(c1)OCO2 (stereo unspecified),.,0.1,-31.8,.,.,.
Cn1cnc2cc(N)ccc21,.,8.3,-18.7,.,.,.
CC(C)(C)n1nnnc1C(c1cccnc1)N(CCc1ccccc1)Cc1cccs1 (stereo unspecified),.,8.0,62.9*,.,.,.
CC(Nc1ccc(Br)cn1)c1cc(Cl)ccc1O (stereo unspecified),28.6,.,-16.8,67.0*,8.4,2.7
CC(C)(C)NC(=O)c1cccc(NC(=O)c2ccc(NC(=O)c3ccco3)cc2)c1,100.0*,9.6,-16.3,21.9,-13.4,-2.2
CCc1cccc(C)c1NC(=S)NCc1ccc2[nH]c(C)cc2c1,70.7*,13.8,-41.5,-2.9,-1.6,0.5
CCCCC[C@H](O)/C=C/[C@H]1C=CC(=O)[C@@H]1C/C=C\CCCC(=O)O,-4.8,8.8,103.5*,9.6,-30.4,-1.5
COc1ccc(/C=N/NC(=O)c2cc(C34CC5CC(CC(C5)C3)C4)[nH]n2)cc1OC,.,0.6,-14.8,-7.6,-0.7,-1.0
COc1cc2nc(/C=C/c3ccc(N(C)C)cc3)sc2cc1SC,.,7.8,-27.4,54.9*,23.3,3.4
Cc1ccc(S(=O)(=O)N(Cc2ccco2)Cc2cc3cc4c(cc3[nH]c2=O)OCO4)cc1Cl,.,12.8,-25.0,.,.,.
CC(=O)c1cnc(-c2ccccn2)s1,27.3,3.5,17.2,-6.0,-9.5,0.5
CCOC(=O)CSc1nc2cc(OC)ccc2cc1C#N,93.8*,10.1,39.9,2.7,-6.2,0.1
CC1=C(CC[C@H](C)CO)O[C@@H]2C[C@@H]3[C@H]4CC[C@H]5C[C@@H](O)CC[C@]5(C)[C@@H]4CC(=O)[C@@]3(C)[C@H]12,.,64.7*,24.1,.,.,.
CC1=C(C(=O)OCc2ccccc2)C(c2ccc3c(c2)OCO3)C2=C(CC(C)(C)CC2=O)N1 (stereo unspecified),.,9.0,-45.5,.,.,.
CC(O)CN(Cc1ccc(N2CCCC2=O)cc1)Cc1ccc2c(c1)OCO2 (stereo unspecified),.,3.1,12.1,.,.,.
COc1cc2cc(CN(Cc3cccs3)S(=O)(=O)c3ccccc3)c(=O)[nH]c2cc1OC,.,10.6,-91.8,.,.,.
COc1ccc(C(c2sc3nc(C)nn3c2O)N2CCC(C(N)=O)CC2)cc1OC (stereo unspecified),80.0*,8.6,-8.5,-14.7,-8.7,-0.9
CC1CCCC(C)N1C(=O)[C@H]1C[C@@H](c2ccc(F)cc2)NS(=O)(=O)N1C (stereo partly specified),.,.,-55.9,.,.,.
Cn1cc([N+](=O)[O-])c(C(=O)Nc2nc(-c3ccc(Cl)cc3)cs2)n1,25.0,75.4*,-41.8,.,25.7,-5.9
C/C(CCc1oc2ccc(Br)cc2c1-c1ccc(C)o1)=N/O,25.0,12.9,62.5*,2.4,14.0,-0.9
CCOC(=O)C(C)(C)Sc1nc2c(cnn2-c2ccc(C)cc2)c(=O)[nH]1,100.0*,22.1,20.2,6.9,-3.8,1.9
Cc1ccc(Oc2nc3ccccc3n3cccc23)cc1,-11.4,9.1,59.6,.,-10.0,-1.2
Cc1ccnc(N2CCN(c3c4c(c(C#N)c5nc6ccccc6n35)CCC4)CC2)c1,85.7*,.,.,.,2.5,1.0
SMILES,INS promoter inh,EP2 antag,EP2 mod,S1P3 antag,S1P4 antag,S1P4 ag
CC(C)C(C(=O)NCc1ccco1)N(C(=O)CNS(=O)(=O)c1ccc(Cl)cc1)C1CCCC1 (stereo unspecified),.,7.6,4.0,14.3,8.3,11.3*
O=C(CN1CCC(O)(c2cccnc2)CC1)Nc1ccc(Cl)cc1,.,.,-51.8,.,.,.
C[N@@+]1(Cc2ccc(Cl)c(Cl)c2)CCC[C@@H]1c1ccc[n+](Cc2ccc(Cl)c(Cl)c2)c1,.,50.3*,-1.4,.,.,.
O=C(O)C1CC=CCC1C(=O)c1ccccc1 (stereo unspecified),65.6*,3.0,11.9,.,-1.6,0.0
C=CCCCN(Cc1ccccc1)S(=O)(=O)c1ccccc1Br,.,6.1,60.6*,.,.,.
Cc1ccc(-n2c(CSc3nc(C)cc(C)n3)nnc2SCC(=O)Nc2ccccc2O)cc1,.,4.0,12.8,.,.,.
CCn1c(N2CCC(C(=O)NCCCO)CC2)nc2ccccc21,.,.,-28.1,.,.,.
COCCCn1c(=O)/c(=C\c2ccccc2OC(F)F)s/c1=C(/C#N)C(=O)NCCOC,.,5.5,-8.3,10.4,4.1,1.1
Cc1cc(NC(=O)c2sc(Nc3ccc(F)cc3)nc2N)no1,-50.0,7.3,-39.4,9.4,-9.6,1.7
COc1ccc(S(=O)(=O)N2c3ccccc3OCC2c2ccccc2)cc1 (stereo unspecified),.,9.6,16.0,.,-9.0,-1.0
CCN(CC)c1nc(OCCNC(=O)Nc2ccccc2)nc(N(CC)CC)n1,71.4*,14.3,37.9,.,2.7,0.7
CCOC(=O)c1sc2ccccc2c1OC(=O)c1ccccc1,10.8,11.6,64.8*,.,1.7,0.8
CCC(C)NC(=O)C1CC(c2cccc(Br)c2)=NO1 (stereo unspecified),.,13.0,-5.5,.,.,.
CN(C)CC(CCCCC(CN(C)C)C(=O)c1ccccc1)C(=O)c1ccccc1 (stereo unspecified),.,8.8,-34.1,8.8,-3.3,-1.2
CCC1c2cccn2CCN1Cc1ccc(OCC(=O)N2CCCC2)cc1 (stereo unspecified),.,4.0,9.0,.,.,.
Cc1ccc(Cn2nnnc2CN2CCC(O)(c3cccnc3)CC2)cc1,78.6*,6.7,38.6,-11.0,-7.5,-1.3
CCc1nc2cc([N+](=O)[O-])c([N+](=O)[O-])cc2[nH]1,75.0*,2.5,-23.5,-15.7,-3.4,0.9
NC(=O)c1cccc(-c2cc(Nc3ccc(OC(F)(F)F)cc3)ncn2)c1,.,59.5*,-23.5,.,.,.
O=C(NCC1CCCO1)C(c1ccncc1)N(Cc1cccs1)C(=O)Cn1nnc(-c2ccc(F)cc2)n1 (stereo unspecified),18.5,11.8,-12.7,-13.5,1.1,0.0
O=C(Oc1c(Cl)cc(Cl)c2cccnc12)c1ccco1,67.9*,19.8,17.6,.,15.4,-0.3
C/C(N[O-])=C(\C)[N+]([O-])=[Rh][Cl].CC(=N\[O-])/C(C)=N/[O-].NC(N)=[SH+],.,48.8*,25.7,.,.,.
c1ccn2cc(-c3ccc4c(c3)OCCO4)nc2c1,71.4*,6.0,-41.4,-4.2,-1.7,0.3
CN(C)c1ccc(C(=C2C=CC(=[N+](C)C)C=C2)c2ccccc2)cc1,.,81.1*,11.2,.,.,.
O=Cc1cccc(OC(=O)c2ccc(Cl)cc2Cl)c1,-57.1,7.4,63.7*,.,8.3,3.8
CCOC(=O)N1CCN(Cc2ccc(O)c3ncccc23)CC1,.,11.1,11.8,-5.4,-6.3,0.0
COc1ccc(C(C(=O)NC2CCCC2)N(C(=O)Cc2cccs2)C2CC2)cc1 (stereo unspecified),.,15.6,1.3,.,.,.
